Results: PubChem BioAssay (EPA / NIEHS)
Records with an inconclusive call do not appear. Calls of active or inactive are those of the source. How the source made its calls: active means hit-call score of the fitted dose curve at least 0.9, where 1 is the maximum; inconclusive means response in the unintended direction; inactive means score below 0.9.

Target: human Mitogen-Activated Protein Kinase 1 (MAPK 1), MAPK1 (gene 5594) (UniProt P28482)
Test: NVS_ENZ_hMAPK1: NovaScreen (NVS) Enzymatic Assay for human Mitogen-Activated Protein Kinase 1 (MAPK 1) (AID 2283175)
Summary of the method: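 Cell-free recombinant human MAPK1 enzymatic assay, fluorescence/electrophoretic mobility shift read at 1 h; loss of signal vs DMSO. Primary screen in duplicate at 25 uM; actives (e.g. ≥30% inhibition) run as concentration-response up to 50 uM.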

human Mitogen-Activated Protein Kinase 1 (MAPK 1), MAPK1 (gene 5594), sequence (P28482 whole entry, looked up): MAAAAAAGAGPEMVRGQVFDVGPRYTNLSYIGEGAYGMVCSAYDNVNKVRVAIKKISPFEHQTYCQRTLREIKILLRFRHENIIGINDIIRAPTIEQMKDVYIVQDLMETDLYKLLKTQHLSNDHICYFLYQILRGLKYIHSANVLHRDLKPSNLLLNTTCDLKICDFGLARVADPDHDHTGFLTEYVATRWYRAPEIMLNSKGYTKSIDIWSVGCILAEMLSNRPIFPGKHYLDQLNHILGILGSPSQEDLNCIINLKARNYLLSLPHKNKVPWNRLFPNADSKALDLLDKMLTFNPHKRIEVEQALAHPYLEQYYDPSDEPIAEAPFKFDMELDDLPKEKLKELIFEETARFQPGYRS

Row | Structure (SMILES) | outcome
1 | ClC1=C(Cl)C2(Cl)C3C(Cl)C(Cl)CC3C1(Cl)C2(Cl)Cl (stereo not drawn) | inactive
2 | CC(C)(C)OOC(C)(C)C | inactive
3 | Cc1ccc(O)cc1C | inactive
